Source: PubChem
Many of the other results were omitted from the sample, so hits are more common in it than they were.
AMPAR-TARP mod: modulates AMPAR-stargazin complexes; 40,000 compounds, 3.5% hits; HEK293 GluA2+stargazin, membrane potential dye (FDSS), glutamate EC50; hits were called plate by plate, in both directions; calls only at 30 µM;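 active = any of four per-well response measures lying three or more SD from its plate-wide compound average, in either direction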
GIRK2 activator: GIRK2 channel activators by thallium flux | HEK293 GIRK2/NPY4 cells, thallium flux fluorescence | activation (% efficacy), % for hits at 75 µM | 34,000 tested, under 10 active | AID 1259324;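 active = primary screen hit, no activity in plain HEK293 cells, and in GIRK2-only cells above 5% efficacy rising with concentration; inactive = the rest, including fluorescent compounds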;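 also: efficacy is normalized control-subtracted fluorescence 15 s after thallium addition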
Target sequence (P48051 whole entry, looked up): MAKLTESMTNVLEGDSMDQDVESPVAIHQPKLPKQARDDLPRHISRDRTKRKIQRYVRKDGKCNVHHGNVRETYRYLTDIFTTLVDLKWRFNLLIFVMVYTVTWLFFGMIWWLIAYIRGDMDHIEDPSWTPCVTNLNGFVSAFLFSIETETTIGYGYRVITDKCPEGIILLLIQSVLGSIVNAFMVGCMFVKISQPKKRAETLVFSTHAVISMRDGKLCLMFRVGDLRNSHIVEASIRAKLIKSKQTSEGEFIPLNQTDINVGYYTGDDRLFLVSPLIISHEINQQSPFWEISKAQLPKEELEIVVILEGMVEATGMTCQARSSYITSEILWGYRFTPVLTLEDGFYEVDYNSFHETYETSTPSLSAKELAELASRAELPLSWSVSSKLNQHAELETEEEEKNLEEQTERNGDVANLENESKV
Starred values were filed as active, the others as inactive; i = inactive; nt = no result shown; + = active, no number.

SMILES | AMPAR-TARP mod | GIRK2 activator
CC(C)Oc1ccc(-c2noc(CSc3nc4cc5c(cc4c(=O)n3C)OCO5)n2)cc1 | i | i
CNS(=O)(=O)c1ccc(C(=O)Nc2ccccc2F)o1 | i | i
O=C(NCc1cccs1)Nc1ccc(Cl)c(N2CCCS2(=O)=O)c1 | i | i
CCCc1c(C(=O)Nc2cccc(C(=O)OC)c2)nnn1-c1ccccc1 | + | i
C=CCN1CC(c2nc3ccccc3n2Cc2ccc(Cl)c(Cl)c2)CC1=O (stereo unspecified) | i | nt
COCCn1c(N)c(S(=O)(=O)c2cccc(Cl)c2)c2nc3ccccc3nc21 | + | i
CCOC(=O)c1csc(NC(=O)c2cc3ccccc3o2)n1 | + | nt
O=C(CCc1csc(NC(=O)c2ccc[nH]c2=O)n1)Nc1ccc2c(c1)OCCO2 | i | i
CCCCn1c(NCCCN2CCOCC2)nc2c1c(=O)[nH]c(=O)n2C | i | i
COc1cc(C(=O)Nc2cc3c4c(c2)CC(=O)N4CCC3)cc(OC)c1OC | i | i
Cc1nc(NC(=O)Cn2c(-c3cnccn3)nc3ccccc32)sc1C(=O)N(C)C | i | i
CCn1c(=O)c2c(nc3n(CCCOC)c(C)c(C)n23)n(C)c1=O | i | i
CC(=O)OCCCN1C(=O)c2ccc(Oc3cccc([N+](=O)[O-])c3)cc2C1=O | i | nt
O=C(NCc1n[nH]c(=O)c2ccccc12)c1cccc(-n2cnnn2)c1 | + | i
COc1cc(OC)cc(C(=O)NCC2(c3ccccc3)CCOCC2)c1 | i | i
COc1ccc2nc(-c3ccc(C)c(NS(=O)(=O)c4ccc(C(C)=O)cc4)c3)cn2n1 | + | i
COc1ccc(Cl)cc1NC(=O)Cn1ncn2nc3c(c2c1=O)CCCC3 | + | i
CN(C)C(CNC(=O)Cc1ccc(-c2ccccc2)cc1)c1ccc(F)cc1 (stereo unspecified) | i | nt
Cc1noc(C2CN(S(=O)(=O)c3cccs3)C2)n1 | i | i
Cc1cc(C)c2c(n1)nn1c(NCc3ccccn3)cc(C)nc21 | i | i
COc1ccc(C(=O)C2C(=O)N(c3ccccc3)N=C2C)cc1OC (stereo unspecified) | i | i
CN(C(=O)Cn1cnc2c(-c3ccccc3)csc2c1=O)c1ccc(F)cc1 | i | i
O=C(c1ccc(S(=O)(=O)NCc2cccs2)o1)N1CCc2ccccc21 | i | i
COc1ccc(C(=O)NCCn2nc(C(F)(F)F)n(C)c2=O)cc1OC | i | i
Cc1ccc(S(=O)(=O)CCCC(=O)Nc2nc(-c3cc([N+](=O)[O-])cs3)cs2)cc1 | + | i
SMILES | AMPAR-TARP mod | GIRK2 activator
CC(=O)OCCN1C(=O)c2cccc3c(N4CCCCC4)ccc(c23)C1=O | + | nt
COc1ccc(C(=O)CSc2nc(CC(=O)Nc3ccc(C(N)=O)cc3)cs2)cc1 | nt | i
CC(C)S(=O)(=O)c1ccc(CC(=O)N2CCC(c3ccsc3)CC2)cc1 | + | i
CSCCC(C)(O)CNC(=O)c1cc2ccccc2oc1=O (stereo unspecified) | i | i
Cc1nn(C2CCS(=O)(=O)C2)c2nc(-c3ccco3)cc(C(=O)NCCc3ccc(F)cc3)c12 (stereo unspecified) | + | i
Cc1cc(C)cc(NC(=O)Cn2nc3ccc(SCc4ccc(Cl)cc4)nn3c2=O)c1 | i | i
CC(C)N1CCc2c(sc(NC(=O)c3ccn(C)n3)c2C(N)=O)C1 | i | i
O=C(Nc1cccc(Cl)c1)Nc1cccc(-c2cnc3n2CCC3)c1 | i | i
CCSc1ccccc1C(=O)NCC(O)Cc1ccccc1 (stereo unspecified) | + | i
CN(C)S(=O)(=O)c1ccc(C(=O)Nc2ccc(OC(F)(F)F)cc2)o1 | + | i
Cn1c(=O)c2c(nc3n2CC(c2ccc(F)cc2)=NN3CC(=O)O)n(C)c1=O | i | nt
O=C(NCc1cccs1)C(=O)NCC1CCN(Cc2ccco2)CC1 | i | i
Cc1ccc(C)c(N2CCN(C(=O)c3ccc(Cn4c(=O)[nH]c5ccccc5c4=O)cc3)CC2)c1 | + | i
N#Cc1cccc(NC(=O)CSc2ncc(S(=O)(=O)c3cccs3)c(N)n2)c1 | i | i
O=C(CCCS(=O)(=O)c1ccccc1)Nc1nc(-c2ccc(Cl)s2)cs1 | i | i
CN(C1CCCC1)S(=O)(=O)c1ccc(C(=O)Nc2sc3c(c2C(N)=O)CCCC3)cc1 | i | nt
Cc1nc(C)c(C(=O)NC2CNC(=O)C2)s1 (stereo unspecified) | nt | i
CCOC(=O)c1ccccc1NC(=O)CN1CCCN(Cc2cc(C)ccc2C)S1(=O)=O | + | i
CCOc1ccc(NC(=O)CSc2nc(=O)n(CCO)c3c2CCCC3)cc1 | + | i
Cc1ccc(-n2nnc(C(=O)OCc3nc(-c4ccccc4C)oc3C)c2C)cc1 | + | nt
CC(NC(=O)C(=O)c1c[nH]c2ccccc12)c1ccccc1 (stereo unspecified) | + | nt
O=C(C1CC1)N1CCc2ccc(NS(=O)(=O)c3ccc4c(c3)OCCO4)cc21 | i | i
O=C(Nc1ccc(OC(F)(F)F)cc1)c1ccc(S(=O)(=O)NC2CC2)o1 | i | i
O=C(NCCNC(=O)c1ccc(NC(=O)C2CCCC2)cc1)Nc1ccccc1 | i | i
O=S(=O)(NCCC(O)c1cccs1)c1cccc(C(F)(F)F)c1 (stereo unspecified) | i | i
SMILES | AMPAR-TARP mod | GIRK2 activator
CCOC(=O)Nc1ccc2c(c1)NC(=O)C(C)(C)CO2 | i | i
O=S(=O)(NCC(O)c1ccc(C(F)(F)F)cc1)c1ccc(OC(F)(F)F)cc1 (stereo unspecified) | + | nt
CC1(C)C(=O)NCCN1C(=O)c1ccco1 | + | i
CCN1CCN(C(=O)CCn2c(=S)[nH]c3ccccc3c2=O)CC1 | i | nt
O=C1CCC(C(=O)Nc2nc(CC(=O)N3CCN(c4cccc(Cl)c4)CC3)cs2)N1 (stereo unspecified) | i | i
CC(=O)c1cccc(NC(=O)CCc2csc(NS(=O)(=O)c3ccccc3)n2)c1 | + | i
Cc1ccc(NC(=O)c2ccc(=O)n(Cc3cccc([N+](=O)[O-])c3)c2)cc1C | i | i
O=C(CN1C(=O)c2ccccc2S1(=O)=O)NC1CCCCCC1 | i | i
C=CCN1C(=O)SC(CC(=O)Nc2ccc([N+](=O)[O-])cc2)C1=O (stereo unspecified) | + | i
CC(c1ccccc1)n1c(N2CCCCCC2)nc2c1c(=O)n(C)c(=O)n2C (stereo unspecified) | + | i
O=C(c1cc2ccccc2oc1=O)N1CCC(Cn2cnc3ccccc32)CC1 | i | i
COC(=O)N1CCC(CNC(=O)c2ccc(Cl)cc2)CC1 | i | i
COc1cccc(NC(=O)C(=O)Nc2ccc([N+](=O)[O-])cc2)c1 | i | nt
CCOCCn1c(-n2nc(C)cc2C)nc2c1c(=O)n(Cc1cccc(C)c1)c(=O)n2C | + | i
CN(C)C(CNC(=O)Nc1ccc(Cl)cc1)c1cccs1 (stereo unspecified) | i | i
CSc1ccccc1CN1CCC(CNC(=O)c2ccccn2)CC1 | + | i
CCCc1cc(NCC2CCCO2)n2c(nc3ccccc32)c1C#N (stereo unspecified) | + | i
COc1ccc(-c2ccc(C)c(NC(=O)c3cccc(OC)c3OC)c2)nn1 | i | i
CNC(=O)C(=O)c1cn(CC(=O)N2CCOCC2)c2ccccc12 | i | nt
COC(=O)CSc1nc(-c2ccc(F)cc2)cc(C(F)(F)F)n1 | + | nt
Cc1ccc(S(=O)(=O)CCCC(=O)N(CCN(C)C)c2nc3ccc([N+](=O)[O-])cc3s2)cc1 | + | i
COc1cc(OC)cc(C2=NC3(CCCC3)N=C2SCC(=O)Nc2ccccc2)c1 | + | i
CCn1ccnc1N1CCN(C(=O)CSCc2ccccc2)CC1 | i | i
